Inconclusive results are not listed. Active and inactive are the calls of the source. The calls were made as follows, unless noted: active = hit-call score of the fitted dose curve at least 0.9, where 1 is the maximum; inconclusive = response in the unintended direction; inactive = score below 0.9.
Columns and labels:
[1] = target: Oxysterols receptor LXR-alpha (Homo sapiens) (UniProt Q13133); experiment: ATG_LXRa_TRANS: Attagene TRANS-FACTORIAL HepG2 Assay for human Liver X Receptor alpha (LXRa) (AID 2282980); conditions: HepG2 Attagene TRANS reporter, LXRa transactivation
In short: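 Read-out: reporter transcript levels by RT-PCR plus capillary electrophoresis, fluorescence intensity. Transiently transfected HepG2, exogenous NR-GAL4 chimera, GAL4-UAS reporters; 24 h compound exposure. Activity = increase over DMSO negative control.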

[2] = target: Oxysterols receptor LXR-beta (Homo sapiens) (UniProt P55055); experiment: ATG_LXRb_TRANS: Attagene TRANS-FACTORIAL HepG2 Assay for human Liver X Receptor beta (LXRb) (AID 2282981); conditions: HepG2 Attagene TRANS GAL4-LXRb reporter, mRNA
In short: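 After 24 h of chemical treatment, transfected HepG2 cells yield total RNA; reporter cDNA is PCR-amplified, FAM-labelled, HpaI-cut and run on capillary electrophoresis. Signal reflects chimeric LXRb-Gal4 activity on GAL4-UAS reporters.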

[3] = ATG_M_06_TRANS: Attagene TRANS-FACTORIAL HepG2 Assay for M06 Transcription Factor (Internal Marker) (AID 2282983); conditions: HepG2 Attagene TRANS M06 internal marker reporter
In short: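 Read-out: fluorescent reporter cDNA fragments resolved by capillary electrophoresis after RT-PCR and HpaI cut. Source cells were HepG2 carrying transfected multi-reporter GAL4 constructs, dosed 24 h. Increase over DMSO control analysed.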

[4] = ATG_M_32_TRANS: Attagene TRANS-FACTORIAL HepG2 Assay for M32 Transcription Factor (Internal Marker) (AID 2282984); conditions: HepG2 Attagene TRANS M32 internal marker reporter
In short: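 Cell-based TRANS-format assay in HepG2: exogenous chimeric GAL4 reporter units transiently expressed, compounds applied 24 h. Reporter mRNA detected by RT-PCR plus capillary electrophoresis; this readout is an internal background marker.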

[5] = target: Transcriptional activator Myb (Homo sapiens) (UniProt P10242); experiment: ATG_Myb_CIS: Attagene CIS-FACTORIAL HepG2 Assay for human Myeloblastosis (Myb) Proto-Oncogene Transcription Factor (AID 2282986; active = hit-call score of the fitted dose curve at least 0.9, where 1 is the maximum; inactive = score below 0.9); conditions: HepG2 Attagene CIS-FACTORIAL Myb reporter transcription; actives raise or lower the signal
In short: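 Reporter transcript levels, quantified by fluorescent RT-PCR and capillary electrophoresis, serve as the read-out. Transfected HepG2 cells carrying cis-promoter reporter units are dosed for 24 hours, and curves are fitted bidirectionally against DMSO controls.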

[6] = target: Nuclear respiratory factor 1 (Homo sapiens) (UniProt Q16656); experiment: ATG_NRF1_CIS: Attagene CIS-FACTORIAL HepG2 Assay for human Nuclear Respiratory Factor 1 (NRF1) Orphan Gene (AID 2282987; active = hit-call score of the fitted dose curve at least 0.9, where 1 is the maximum; inactive = score below 0.9); conditions: HepG2 NRF1 cis-element reporter, Attagene multiplex; actives raise or lower the signal
In short: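 Multiplexed cis-reporter assay, HepG2 cells, 24 h treatment. Total RNA → oligo(dT) RT → PCR with reporter-specific primers → 6-FAM primer extension → HpaI cut → CE. Bidirectional fit vs DMSO.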

[7] = ATG_NFI_CIS: Attagene CIS-FACTORIAL HepG2 Assay for human Nuclear Factor I (NFI) (AID 2282989; active = hit-call score of the fitted dose curve at least 0.9, where 1 is the maximum; inactive = score below 0.9); conditions: HepG2 cis-regulatory reporter, NFI response element transcription; actives raise or lower the signal
In short: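 Transfected HepG2 liver cells, exposed 24 h, supplied total RNA for oligo(dT) reverse transcription and reporter-specific PCR. Labelled, HpaI-cut fragments were sized by capillary electrophoresis; DMSO set the baseline for bidirectional fitting.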

[8] = target: Nuclear receptor subfamily 4 group A member 2 (Homo sapiens) (UniProt P43354); experiment: ATG_NURR1_TRANS: Attagene TRANS-FACTORIAL HepG2 Assay for human Nuclear Receptor Related Protein 1 (NURR1) (AID 2282985); conditions: HepG2 Attagene TRANS reporter, mRNA readout
In short: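 Measures transcriptional activation by an exogenous NR-Gal4 chimera in transfected HepG2 liver cells. After 24 h, reporter RNA is reverse-transcribed, amplified and resolved by capillary electrophoresis; DMSO defines baseline.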

[9] = target: Hepatocyte nuclear factor 4-alpha (Homo sapiens) (UniProt P41235); experiment: ATG_HNF4a_TRANS: Attagene TRANS-FACTORIAL HepG2 Assay for human Hepatocyte Nuclear Factor 4 alpha (HNF4a) (AID 2282982); conditions: HepG2 HNF4a transactivation reporter, mRNA readout
In short: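 Multiplexed reporter assay: transfected HepG2, 24 h exposure, total RNA → oligo(dT) RT → PCR → 6-FAM extension → HpaI digest → CE fluorescence. DMSO = negative control.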

Measured: outcome

Nuclear respiratory factor 1 (Homo sapiens), sequence (Q16656 whole entry, looked up): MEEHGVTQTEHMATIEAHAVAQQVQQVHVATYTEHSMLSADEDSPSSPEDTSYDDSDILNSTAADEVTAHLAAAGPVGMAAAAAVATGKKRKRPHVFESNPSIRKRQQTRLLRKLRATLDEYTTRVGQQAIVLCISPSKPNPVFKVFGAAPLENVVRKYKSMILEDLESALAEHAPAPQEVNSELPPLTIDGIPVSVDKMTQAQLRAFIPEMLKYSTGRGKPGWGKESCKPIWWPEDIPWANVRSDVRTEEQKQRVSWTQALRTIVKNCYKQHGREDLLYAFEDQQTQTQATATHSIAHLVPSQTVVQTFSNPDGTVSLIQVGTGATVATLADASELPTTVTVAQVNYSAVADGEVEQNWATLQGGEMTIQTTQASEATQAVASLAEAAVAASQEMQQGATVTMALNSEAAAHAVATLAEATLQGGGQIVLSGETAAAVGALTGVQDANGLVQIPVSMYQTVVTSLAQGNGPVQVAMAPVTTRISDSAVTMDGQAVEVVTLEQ
Transcriptional activator Myb (Homo sapiens), sequence (P10242 whole entry, looked up): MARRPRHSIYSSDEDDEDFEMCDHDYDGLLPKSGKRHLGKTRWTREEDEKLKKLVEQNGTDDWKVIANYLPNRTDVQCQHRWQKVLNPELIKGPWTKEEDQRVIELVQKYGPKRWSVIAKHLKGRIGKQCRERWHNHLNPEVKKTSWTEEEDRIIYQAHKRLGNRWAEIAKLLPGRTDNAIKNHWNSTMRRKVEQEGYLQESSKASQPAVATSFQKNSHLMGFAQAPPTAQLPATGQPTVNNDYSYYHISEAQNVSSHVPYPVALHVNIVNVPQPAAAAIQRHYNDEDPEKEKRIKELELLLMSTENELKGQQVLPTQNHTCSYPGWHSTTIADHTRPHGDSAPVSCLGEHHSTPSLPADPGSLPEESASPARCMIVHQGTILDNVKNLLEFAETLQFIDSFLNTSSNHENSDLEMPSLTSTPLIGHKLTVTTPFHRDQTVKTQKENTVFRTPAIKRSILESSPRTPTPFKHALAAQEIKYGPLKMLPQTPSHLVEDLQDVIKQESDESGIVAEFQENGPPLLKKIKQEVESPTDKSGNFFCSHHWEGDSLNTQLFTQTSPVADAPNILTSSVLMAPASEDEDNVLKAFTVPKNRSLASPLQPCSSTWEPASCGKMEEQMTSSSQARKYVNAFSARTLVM
Oxysterols receptor LXR-alpha (Homo sapiens), sequence (Q13133 whole entry, looked up, the tested form may be a part): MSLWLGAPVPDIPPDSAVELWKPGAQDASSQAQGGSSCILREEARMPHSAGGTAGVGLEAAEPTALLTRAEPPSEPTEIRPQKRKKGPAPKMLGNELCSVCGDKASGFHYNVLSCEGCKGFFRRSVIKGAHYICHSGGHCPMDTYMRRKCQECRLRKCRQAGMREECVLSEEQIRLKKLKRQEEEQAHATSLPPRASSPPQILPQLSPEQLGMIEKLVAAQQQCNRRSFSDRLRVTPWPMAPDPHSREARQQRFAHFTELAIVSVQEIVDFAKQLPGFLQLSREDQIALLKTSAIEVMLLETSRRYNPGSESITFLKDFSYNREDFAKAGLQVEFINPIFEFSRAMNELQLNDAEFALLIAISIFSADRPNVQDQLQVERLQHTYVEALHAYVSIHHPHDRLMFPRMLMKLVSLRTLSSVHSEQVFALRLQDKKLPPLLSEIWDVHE
Oxysterols receptor LXR-beta (Homo sapiens), sequence (P55055 whole entry, looked up, the tested form may be a part): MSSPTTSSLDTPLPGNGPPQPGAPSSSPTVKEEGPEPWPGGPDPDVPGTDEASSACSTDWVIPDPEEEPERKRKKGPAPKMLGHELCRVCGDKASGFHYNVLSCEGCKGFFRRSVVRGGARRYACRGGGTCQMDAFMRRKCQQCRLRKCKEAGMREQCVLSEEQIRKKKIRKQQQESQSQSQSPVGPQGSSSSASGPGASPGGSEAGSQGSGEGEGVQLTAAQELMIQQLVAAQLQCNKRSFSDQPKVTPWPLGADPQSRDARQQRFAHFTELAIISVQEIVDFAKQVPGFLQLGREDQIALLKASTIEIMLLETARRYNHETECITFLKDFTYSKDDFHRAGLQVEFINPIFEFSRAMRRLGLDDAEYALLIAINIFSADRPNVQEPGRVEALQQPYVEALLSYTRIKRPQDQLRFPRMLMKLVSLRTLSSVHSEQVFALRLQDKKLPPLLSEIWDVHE
Nuclear receptor subfamily 4 group A member 2 (Homo sapiens), sequence (P43354 whole entry, looked up, the tested form may be a part): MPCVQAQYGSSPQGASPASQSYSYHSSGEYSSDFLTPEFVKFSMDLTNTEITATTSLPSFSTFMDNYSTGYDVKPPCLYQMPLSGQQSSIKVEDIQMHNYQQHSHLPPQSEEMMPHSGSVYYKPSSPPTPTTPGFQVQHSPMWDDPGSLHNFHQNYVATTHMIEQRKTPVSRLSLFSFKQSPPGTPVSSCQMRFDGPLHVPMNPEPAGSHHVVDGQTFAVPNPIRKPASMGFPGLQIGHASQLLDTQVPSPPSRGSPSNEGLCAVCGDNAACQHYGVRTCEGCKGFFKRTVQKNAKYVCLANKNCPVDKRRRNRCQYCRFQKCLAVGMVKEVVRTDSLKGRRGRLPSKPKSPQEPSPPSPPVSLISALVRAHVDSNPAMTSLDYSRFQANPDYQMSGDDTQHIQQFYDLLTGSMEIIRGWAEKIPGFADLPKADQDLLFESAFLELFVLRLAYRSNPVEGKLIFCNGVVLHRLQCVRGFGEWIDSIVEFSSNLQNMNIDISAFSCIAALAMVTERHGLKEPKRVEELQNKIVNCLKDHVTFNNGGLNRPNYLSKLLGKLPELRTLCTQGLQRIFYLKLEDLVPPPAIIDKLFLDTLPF
Hepatocyte nuclear factor 4-alpha (Homo sapiens), sequence (P41235 whole entry, looked up): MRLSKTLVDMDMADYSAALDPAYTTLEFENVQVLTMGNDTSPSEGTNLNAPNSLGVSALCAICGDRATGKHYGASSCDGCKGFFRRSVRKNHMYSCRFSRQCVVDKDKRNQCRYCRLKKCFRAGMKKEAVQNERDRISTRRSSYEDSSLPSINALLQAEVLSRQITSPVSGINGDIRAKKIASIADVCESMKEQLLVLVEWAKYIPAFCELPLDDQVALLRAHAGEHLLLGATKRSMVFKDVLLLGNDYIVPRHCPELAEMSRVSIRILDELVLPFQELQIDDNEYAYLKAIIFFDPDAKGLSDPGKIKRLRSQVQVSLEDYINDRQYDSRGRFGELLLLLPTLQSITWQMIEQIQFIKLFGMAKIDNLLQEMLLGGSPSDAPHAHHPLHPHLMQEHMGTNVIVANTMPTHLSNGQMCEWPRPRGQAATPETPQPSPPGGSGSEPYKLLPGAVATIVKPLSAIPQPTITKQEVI

CS(=O)(=O)c1ccc(Cl)cc1
not listed: [8] | [9]
inactive: all other assays above

CC1(C)CCC[C@]2(C)[C@H]3CCO[C@]3(C)CC[C@@H]12
not listed: [2] | [8] | [9]
inactive: all other assays above

COc1ccccc1N=Nc1c(S(=O)(=O)O)cc2cc(S(=O)(=O)O)cc(NC(C)=O)c2c1O
not listed: [2] | [9]
inactive: all other assays above

O=C(O)c1cc(C(=O)O)cc([N+](=O)[O-])c1
not listed: [2] | [3] | [9]
inactive: all other assays above

C=C1C[C@]23C[C@@]1(O)CC[C@H]2[C@@]12C=C[C@H](O)[C@@](C)(C(=O)O1)[C@H]2[C@@H]3C(=O)O
inactive: [1] | [3] | [5] | [6] | [7]

C=C(C)[C@H]1CC=C(C)C(=O)C1
not listed: [2] | [7] | [8]
inactive: all other assays above

Nc1ccc2c(O)cc(S(=O)(=O)O)cc2c1
not listed: [2] | [4] | [9]
inactive: all other assays above

COC(=O)C=C(C)CCC=C(C)C
not listed: [2] | [8]
inactive: all other assays above

CCc1ncc(C)[nH]1
not listed: [4] | [8] | [9]
inactive: all other assays above

CC(=O)OCCCc1ccccc1
not listed: [3] | [8] | [9]
inactive: all other assays above

C=C(C#N)C(=O)OCC
inactive: [1] | [2] | [3] | [4] | [6]

CC(C)(CO)[C@@H](O)C(=O)NCCC(=O)O
not listed: [1] | [9]
inactive: all other assays above

ON=C1CCCCC1
inactive: [2] | [3] | [5] | [6] | [7]

N[C@@H](Cc1cc(I)c(Oc2cc(I)c(O)c(I)c2)c(I)c1)C(=O)O
not listed: [1] | [5]
inactive: all other assays above

C[C@@H]1CCN(C(=O)[C@H](CCCN=C(N)N)NS(=O)(=O)c2cccc3c2NC[C@H](C)C3)[C@@H](C(=O)O)C1
not listed: [1] | [4] | [9]
inactive: all other assays above

O=c1[nH]c(=O)c2cn[nH]c2[nH]1
not listed: [1] | [3] | [8]
inactive: all other assays above

CCCC(C)C(O)CC (stereo not given)
inactive: [1] | [8] | [5] | [6] | [7]

O=C(O)CCCCCCCCCCCC(=O)O
inactive: [1] | [5] | [6]

C#CC(C)(O)CC(C)C (stereo not given)
inactive: [1] | [4] | [5] | [6] | [7]

CCCC(=O)C(CC)Sc1ccoc1C (stereo not given)
not listed: [1] | [9]
inactive: all other assays above

COCCOCCOCCO
not listed: [1] | [3]
inactive: all other assays above

CN(c1nccc(=O)[nH]1)C1CCN(c2nc3ccccc3n2Cc2ccc(F)cc2)CC1
not listed: [1] | [9]
inactive: all other assays above

NC1CCCCC1N (stereo not given)
not listed: [1] | [9]
inactive: all other assays above

COC(C)(C)CCO
inactive: [2] | [4] | [5] | [6] | [7]

CC1=CC[C@@]23C[C@@H]1C(C)(C)[C@@H]2CC[C@H]3C
not listed: [1] | [9]
inactive: all other assays above

O=C(c1ccccc1)C(O)c1ccccc1 (stereo not given)
inactive: [1] | [8] | [5] | [6]

From PubChem BioAssay (EPA / NIEHS)
